From PubChem
In the library only some 19% were active in any assay of this set; here they are far more common.
IL-1B inflam inh: qHTS for Inhibitors of Inflammasome Signaling: IL-1-beta AlphaLISA Primary Screen. activity change, % at 57.5 µM. 360,000 tested, 4.7% active. THP-1 LPS/ATP IL-1B secretion, AlphaLISA, 16 h; hits give low values; in the data active = activity change below about -50%; inconclusive = mostly about -30% to -49%
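THP-1 cells pretreated 1 hr with compounds (up to 57.5 uM final), then stimulated with LPS (250 ng/mL final) plus ATP (1.25 mM final); secreted IL-1B measured by AlphaLISA after 16 hr, decreased signal indicating inhibition.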
HT1080 IDH1KD tx: qHTS for induction of synthetic lethality in tumor cells producing 2HG: qHTS for the HT-1080-IDH1KD cell line; HT-1080 IDH1 knockdown viability, ATP luminescence, 48 h; Potency, µM (doses to about 46.1 µM), without a hit: at the top dose activity, negative = toxicity, usual class: cytotoxic; 360,000 tested, 2% active;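 note: potency is the fitted concentration of half-maximal effect; 0% = DMSO wells and -100% = cell-free medium wells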
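% activity derives from luminescence (CellTiter-Glo), normalised to DMSO and no-cell wells. HT-1080-IDH1KD cells, 750/well, had 48 h compound exposure at 37 °C.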
HT1080NT lethal: qHTS for induction of synthetic lethality in tumor cells producing 2HG: qHTS for the HT-1080-NT fibrosarcoma cell line; 360,000 tested, 1.6% active; Potency, µM (highest dose often 46.1 µM), without a hit: top-dose activity, negative = less viability, usual class: cytotoxic; HT-1080-NT fibrosarcoma viability, CellTiter-Glo ATP luminescence, 48 h;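 note: NT is the 2HG producing partner of a matched IDH1 knockdown line; potency is the fitted concentration of half-maximal effect; 0% = DMSO-treated cells and -100% = media-only wells without cells; nearly all actives have a fitted effect of over 55% in size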
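Read-out is CellTiter-Glo luminescence after 10 minutes at room temperature, following 48 hours' compound treatment of HT-1080-NT cells (750 cells/well, RPMI, 5% FBS, 37 degrees C).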
uPA generation: qHTS for Inhibitors of Cell Surface uPA Generation. Potency, µM (series often up to 38.3 µM), inactives show at the top dose activity change, negative = inhibition, usual class: inhibitors. cell surface uPA generation assay, qHTS. 330,000 tested, 0.31% active. AID 540303, 2011; active = well fitted inhibition curve with a large enough effect; inconclusive = small, poorly fitted or top-dose-only effect; inactive = no such curve, though single readings can be large or run the other way; tested in mouse RAW 264.7 cells; note: potency is the fitted concentration of half-maximal effect; nearly all actives have a fitted effect of over 55% in size
TDP1 cell CPT: qHTS for Inhibitors of human tyrosyl-DNA phosphodiesterase 1 (TDP1): qHTS in cells in presence of CPT; chicken DT40 Tdp1-/-;hTDP1 cells + 20 nM CPT, ATP luminescence, 48 h; 420,000 tested, 12% active; Potency, µM (top dose mostly 46.2 µM), without a hit: at the top dose activity change, negative = growth inhibition, most hits filed as inhibitors; AID 686979, 2013; note: potency is the fitted concentration of half-maximal effect; nearly all actives have a fitted effect of over 55% in size
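Chicken DT40 Tdp1-/- cells complemented with human TDP1, 400 cells/well, exposed to compounds plus 20 nM camptothecin for at least 48 h at 37 C; viability read as ATP content by CellTiter-Glo luminescence.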
TDP1 cell noCPT: qHTS for Inhibitors of human tyrosyl-DNA phosphodiesterase 1 (TDP1): qHTS in cells in absence of CPT. DT40 Tdp1-/- hTDP1 cells, no CPT, ATP luminescence, 48 h. Potency, µM (top dose mostly 46.2 µM), for inactives: at the top dose activity change, negative = growth inhibition, usual class: inhibitors. 420,000 tested, 15% active. AID 686978, 2013; note: potency is the fitted concentration of half-maximal effect; nearly all actives have a fitted effect of over 55% in size
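Seeded 400 DT40-hTDP1 cells/well (vehicle DMSO, no 20 nM CPT); pinned compounds; ≥48 hr at 37 °C; CellTiter-Glo luminescence as viability measure.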
The depositor's hits bear a star; i = inactive; ? = inconclusive; . = no result given; [ ] = dose if it differs, or a comment. Unless noted, calls come from the whole dose curve; as a rule, active = well fitted curve in the direction sought with a large enough effect; inconclusive = small, poorly fitted or top-dose-only effect, or another doubt; inactive = no such curve, though single readings can be large; an effect the other way counts as inactive or inconclusive. Unless noted, % is set by controls: 0 for no effect and ±100 for the full control effect.

SMILES | IL-1B inflam inh | HT1080 IDH1KD tx | HT1080NT lethal | uPA generation | TDP1 cell CPT | TDP1 cell noCPT
COc1ccc(CC(=O)N2N=C(C)CC2(O)c2cccnc2)cc1OC (centres undefined) | -2 | 12% | 10% | 14% | -8% | 0%
Cc1ccccc1NC(=O)Nc1nc(C(N)Cc2ccccc2)cs1 (centres undefined) | -56* | ? | 23µM* | . | 23µM* | 23µM*
Cc1ccc(Nc2nc(N)nc(CN3CCN(Cc4ccc5c(c4)OCO5)CC3)n2)c(C)c1 | -23 | -2% | -22% | 3% | ? | ?
CN(Cc1ccco1)C(=O)c1cccc(S(=O)(=O)N2CCN(Cc3ccccc3)CC2)c1 | 10 | 0% | 5% | . | ? | ?
CC(O)(c1cccc(F)c1)c1nc(-c2cccc(F)c2)cs1 (centres undefined) | -30 | ? | ? | . | ? | ?
Cc1ccc2oc(=O)c(-c3nc(-c4cccs4)no3)cc2c1 | . | . | . | . | -22% | -3%
Cc1ccc(S(=O)(=O)N2CCN(C(=O)C3CCN(c4ncnc5sc(C)c(C)c45)CC3)CC2)c(C)c1 | 26 | 14% | 0% | 18% | 8.2µM* | 3.7µM*
OC(c1ccc(F)c(F)c1)c1nc(-c2ccc(Cl)cc2)cs1 (centres undefined) | 1 | ? | -18% | . | ? | 16µM*
Cc1cc(C)nc(SCC(=O)Nc2sc3c(c2C#N)CCC(C)C3)n1 (centres undefined) | 40 | -14% | -3% | 0% | 21µM* | 15µM*
O=C(C1CCC1)N1CCc2cc(S(=O)(=O)Nc3ccc4c(c3)OCO4)ccc21 | ? | 16µM* | -16% | -3% | 11µM* | 14µM*
COc1ccc(NC(=O)C2c3ccccc3OCC(=O)N2CCc2ccccc2)cc1 (centres undefined) | 33 | 7% | 10% | . | -11% | -21%
CC(C)Cn1c2c(c(O)c(C(=O)Nc3nccs3)c1=O)CCCC2 | 8 | ? | 4% | 10% | 16µM* | ?
O=c1oc2cc(Br)ccc2n1Cc1ccccc1 | 0 | 19% | 5% | 4% | 31% | -23%
COc1ccccc1S(=O)(=O)Cc1ccc(C(=O)N2CCCC2)o1 | 17 | 3% | 0% | 8% | 2% | -7%
CCCCOC(=O)/C(=C/c1cn(C)c2ccccc12)NC(=O)c1ccc(OC)cc1 | 32 | 5% | -9% | -3% | 2% | -22%
Cc1ccc(C)c(OCc2cc(C(=O)N3CCN(c4ccccc4C)CC3C)no2)c1 (centres undefined) | 56 | -25% | -18% | -2% | ? | ?
CCOC(=O)N1CCN(S(=O)(=O)c2ccc(C)cc2)CC1 | 2 | 9% | 4% | 2% | -7% | -15%
O=C(CN1CCN(c2ccccn2)CC1)N(c1ccccc1)c1ccc2ccccc2c1 | -15 | -3% | -2% | -2% | 16µM* | 18µM*
O=C(Nc1ccc(-c2nc3cc(NC(=O)c4ccc(F)cc4)ccc3o2)cc1)c1ccc(F)cc1 | . | . | . | . | 23% | -2%
CC(C)CN(C(=O)Cn1c(C(F)(F)F)nc2ccccc21)c1c(N)n(Cc2ccccc2)c(=O)[nH]c1=O | -9 | 6% | 11% | 9% | 2% | -1%
O=C(Sc1nnc(-c2ccccc2)o1)N1c2ccccc2Sc2ccccc21 | -17 | 3% | 6% | ? | 21µM* | 18µM*
CCOC(=O)C1=CCC(c2ccc(Cl)cc2)N(S(=O)(=O)c2ccc(C)cc2)C1 (centres undefined) | 14 | -14% | -7% | . | 23µM* | 18µM*
O=C(Nc1ccccc1)Nc1ccc(Br)cc1F | ? | -1% | 7% | 4% | 15µM* | 21µM*
Cc1ccc(NC(=O)CN2C(=O)CCSc3ccc(S(=O)(=O)N4CCCC4)cc32)cc1C | -4 | -14% | -2% | 9% | ? | ?
O=C(CC1C[C@H](C(=O)N2CCOCC2)[C@@]2(CCC3CCCC3)c3[nH]c4ccccc4c3CCN2C1=O)NCc1cccc(C(F)(F)F)c1 (some centres undefined) | 3 | 10% | 16% | 16% | 23µM* | ?
SMILES | IL-1B inflam inh | HT1080 IDH1KD tx | HT1080NT lethal | uPA generation | TDP1 cell CPT | TDP1 cell noCPT
O=C(OCc1ccccc1)c1ccc(NCc2cc(O)ccc2O)cc1 | -76* | 5.8µM* | 9.2µM* | -4% | 4.6µM* | 3.7µM*
COc1ccccc1CNc1ncnc2sc(C(=O)N3CCN(C)CC3)c(C)c12 | . | . | . | . | -8%[9.04 µM] | -16%
Cn1ccc(C(=O)Oc2ccc(C(=O)Nc3ccc(F)cc3F)cc2)n1 | -1 | 2% | 5% | -5% | -11% | -11%
COC(=O)c1c(NC(=O)c2nc3nc(C)cc(C(F)F)n3n2)sc2c1CCC2 | -27 | 0% | 2% | 6% | ? | 16µM*
Cc1ccccc1Nc1c(F)c(F)c(F)c(F)c1C(=O)O | 15 | 5% | 0% | 3% | -7% | -6%
COc1cccc(N2CCN(c3ccc4nnc(CCC(=O)Nc5ncccc5C)n4n3)CC2)c1 | 3 | 10% | 0% | 6% | -25% | -15%
COC(=O)c1ccsc1NC(=O)CSc1nnnn1-c1ccccc1SC | -2 | -2% | -1% | . | 11µM* | ?
CC(C)(C)C(=O)NCCc1nc(-c2ccccc2)no1 | 42 | 0% | 3% | 1% | -10% | -16%
Brc1ccc2nc(C3CCCCC3)c(CC3CCCCC3)n2c1 | 55 | 24% | 25% | . | ? | ?
Cc1ccc(S(=O)(=O)Nc2cccc(C(=O)NC3CCN(Cc4ccccc4)CC3)c2)cc1F | -66* | -5% | 2% | ? | ? | 16µM*
Nc1ccc2nc(-c3ccc(Cl)cc3)[nH]c2c1 | -18 | 21µM* | 23µM* | 4.5µM* | 2.9µM* | 4.6µM*
COc1ccc2ccccc2c1CN1CCc2nnc(C(NS(C)(=O)=O)C(C)C)n2CC1 (centres undefined) | . | . | . | . | ? | -17%
CC(NCc1ccc2c(c1)n(C)c(=O)n2C)c1ccccc1 (centres undefined) | . | . | . | . | -15% | -1%
O=C(COc1ccc2ccccc2c1)Nc1ccc2c3c(cccc13)CC2 | 7 | ? | ? | ? | ? | -15%
Cc1ccc(-c2ccnc(-n3ncc(C(=O)NC[C@@H]4CCCN5CCCC[C@H]45)c3C3CC3)n2)o1 | . | . | . | . | 13% | -14%
CCOc1cc(N2CCOCC2)c(OCC)cc1NC(=O)COC(=O)CCOc1cc(C)ccc1C | -86* | -5% | -8% | -9% | ? | 23µM*
C=CC[C@@H](CC(=O)N[C@@H](CO)Cc1ccccc1)C(=O)N[C@@H](COC(=O)[C@@H](CC=C)CC(=O)OC(C)(C)C)Cc1c[nH]c2ccccc12 | -21 | -5% | -8% | 5% | 21µM* | 13µM*
COc1ccc(-c2nc3scc(CCNS(=O)(=O)c4c(C)cc(C)cc4C)n3n2)cc1OC | . | . | . | . | 15µM* | 23µM*
